GPT2 inhibitor = inhibitors of human GPT2 alanine aminotransferase | Q8TD30 | Recombinant GPT2, coupled pyruvate oxidase/HRP Amplex Red fluorescence | Potency, µM (doses to about 57.7 µM), actives largely listed as inhibitors | hit rate 0.25% among 100,000; further: nearly all actives have a fitted effect of over 60% in size
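GPT2 10ng/uL, a-KG 250uM, L-Ala 2mM, HEPES pH7.5 + 0.0001% Tween; 30 min RT. Then Amplex mix (PO/HRP/ThPP), 30 min RT dark, fluorescence. AOA 50uM used as positive control.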
HEK293 tox = cytotoxic compounds in HEK 293 cells; hit rate 6.6% among 94,000; Potency, µM (doses to about 115 µM), hits mostly inhibitors; HEK 293 viability, ATP luminescence (CellTiter-Glo), 48-72 h; AID 1345083; further: nearly all actives have a fitted effect of over 60% in size
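HEK 293 seeded at 250 cells/well receive compound via pintool. After 48 or 72 hr at 37 degree Celsius, 5% CO2 and 95% humidity, CellTiter-Glo is dispensed and luminescence read following 10 min at room temperature.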
NIH3T3 tox = cytotoxic compounds in NIH 3T3 cells; Potency, µM (doses to about 96.7 µM), actives largely listed as inhibitors; hit rate 4.3% among 94,000; NIH 3T3 viability, CellTiter-Glo ATP luminescence, 48-72 h; further: nearly all actives have a fitted effect of over 55% in size
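Viability of NIH 3T3 cells after 48 or 72 hr compound treatment at 37 °C was assessed by CellTiter-Glo, with luminescence imaged following a 10 min room-temperature step.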
NPR1 antag = blocks ANP-stimulated signaling of human Npr1 receptor; P16066; HEK293 hNpr1 GloSensor cGMP, ANP-stimulated luminescence; Potency, µM (top dose mostly 46.3 µM), most hits filed as inhibitors; hit rate 1.6% among 76,000; calls by dose curve; further: nearly all actives have a fitted effect of over 60% in size
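HEK293 cells stably expressing human Npr1 and cGMP GloSensor pGS-40F, loaded 2 h with 2% GloSensor reagent, given compound 30 min at room temperature. Luminescence read before and 20 min after 0.1 nM hNppA.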
FLuc inh-1 = blocks purified firefly luciferase enzyme activity; P08659; purified P. pyralis luciferase, luminescence, biochemical; Potency, µM (titrated, usually from 115 µM), actives largely listed as inhibitors; hit rate 2.5% among 76,000; further: nearly all actives have a fitted effect of over 65% in size
Target sequence (P08659 whole entry, looked up): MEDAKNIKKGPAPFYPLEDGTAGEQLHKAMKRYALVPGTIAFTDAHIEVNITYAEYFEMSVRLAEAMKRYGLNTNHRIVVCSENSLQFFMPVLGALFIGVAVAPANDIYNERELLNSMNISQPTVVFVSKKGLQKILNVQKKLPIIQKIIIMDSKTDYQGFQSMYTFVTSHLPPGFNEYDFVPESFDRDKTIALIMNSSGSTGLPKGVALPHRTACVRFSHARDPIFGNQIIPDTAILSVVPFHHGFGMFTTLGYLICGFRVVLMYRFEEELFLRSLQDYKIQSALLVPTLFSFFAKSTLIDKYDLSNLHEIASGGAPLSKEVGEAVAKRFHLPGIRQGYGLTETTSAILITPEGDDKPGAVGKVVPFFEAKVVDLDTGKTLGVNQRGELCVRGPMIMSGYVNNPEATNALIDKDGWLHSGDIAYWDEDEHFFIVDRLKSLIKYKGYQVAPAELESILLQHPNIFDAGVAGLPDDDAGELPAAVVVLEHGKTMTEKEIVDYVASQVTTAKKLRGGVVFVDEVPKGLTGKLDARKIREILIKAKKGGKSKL
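Purified P. pyralis luciferase (10nM final) in 50mM Tris acetate pH 7.5, 10mM Mg acetate, 0.01% Tween-20, 0.05% BSA with 10uM D-luciferin and 10uM ATP. Compounds titrated qHTS. Luminescence imaged on CCD.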
FLuc SDR no ATP = firefly luciferase binding stabilization, ATP absent. Potency, µM (highest dose often 32.7 µM), actives largely listed as activators. Purified FLuc-C-HiBiT, Nano-Glo HiBiT luminescence, no ATP. hit rate 7.8% among 1,300. shares compounds with FLuc inh-1. AID 1963318; further: nearly all actives have a fitted effect of over 55% in size
FLuc SDR ATP = stabilizes firefly luciferase with ATP present; shares compounds with FLuc inh-1; purified FLuc-C-HiBiT + ATP, HiBiT complementation luminescence; Potency, µM (series often up to 32.7 µM), actives largely listed as activators; hit rate 8.7% among 1,300; AID 1963319;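 further: signal reports ligand binding via conformational change of the enzyme rather than luciferase catalysis; nearly all actives have a fitted effect of over 55% in size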
FLuc inh-2 = inhibitors of firefly luciferase enzymatic activity. shares compounds with FLuc inh-1. purified FLuc-C-HiBiT enzyme, luciferin luminescence. Potency, µM (titrated, usually from 32.7 µM), hits mostly inhibitors. hit rate 42% among 1,300. AID 1963320; further: nearly all actives have a fitted effect of over 70% in size
Hits are given with their value; [ ] = another dose, or the depositor's remark. Sampled rows, rich in hits. Any-hit rate of the full collection: about 10%. Unless noted, the call rests on the fitted dose curve; in most records, active means well fitted curve in the direction sought with a large enough effect; inconclusive means small, poorly fitted or top-dose-only effect, or another doubt; inactive means no such curve, though single readings can be large; an effect the other way counts as inactive or inconclusive.

For CC(=O)NC1(C)CN(Cc2ccc(-c3ccc(Oc4ccccc4)cc3)s2)C1 the results were GPT2 inhibitor inactive, HEK293 tox 28µM, NIH3T3 tox 28µM, NPR1 antag 16µM, FLuc inh-1 13µM, FLuc SDR no ATP inactive, FLuc SDR ATP inactive and FLuc inh-2 inconclusive.
For COc1ccc(-n2ncc3c(NC4CCCC4)ncnc32)cc1 the results were FLuc SDR no ATP inconclusive, FLuc SDR ATP inconclusive and FLuc inh-2 1.8µM.
`Cn1nc(-c2ccncc2)cc1NC(=O)c1ccc(F)cc1` gave GPT2 inhibitor inactive, HEK293 tox inconclusive and NIH3T3 tox inconclusive.
For COc1ccc(-c2ccc(CN3CC(C)(NC(C)=O)C3)s2)cn1 the results were FLuc SDR no ATP inactive, FLuc SDR ATP inactive and FLuc inh-2 inconclusive.
COCCNc1nccc(C2(c3ccccc3Cl)CCNCC2)n1 was read as GPT2 inhibitor inactive[11.5 µM], HEK293 tox inconclusive, NIH3T3 tox inactive, NPR1 antag inactive and FLuc inh-1 inactive.
Cc1ccc(C2=CC(c3ccccc3F)n3c(nc4ccccc43)N2)cc1C (stereo unspecified) was read as FLuc SDR no ATP inconclusive, FLuc SDR ATP inconclusive and FLuc inh-2 3.1µM.
O=C1OC[C@@H]2CCN(Cc3ccccc3F)Cc3ccc(F)cc3N12 was read as GPT2 inhibitor inactive, HEK293 tox inactive, NIH3T3 tox inactive, NPR1 antag inactive and FLuc inh-1 inactive.
Screening CC(C)c1ccc(NC(=O)C2CCN(C(=O)c3ncn4c3COC(c3ccccc3)C4)CC2)cc1 (stereo unspecified) returned GPT2 inhibitor inactive, HEK293 tox inactive, NIH3T3 tox inactive, NPR1 antag inactive, FLuc inh-1 2.51µM, FLuc SDR no ATP inactive, FLuc SDR ATP inconclusive and FLuc inh-2 3.51µM.
For CCC(C(=O)N1CCC(c2n[nH]c(=O)n2Cc2ccc(OC)cc2)CC1)c1ccccc1 (stereo unspecified) the results were GPT2 inhibitor inactive, HEK293 tox inactive, NIH3T3 tox inactive, NPR1 antag inactive and FLuc inh-1 inactive.
CCCc1nn2cc(-c3ccc(C)c(C)c3)nc2s1 was read as FLuc SDR no ATP inconclusive, FLuc SDR ATP inconclusive and FLuc inh-2 0.62µM.
COc1cccc(F)c1-c1ccc(COc2ccc3c(cnn3CCC(=O)O)c2)cc1 was read as GPT2 inhibitor inactive, HEK293 tox inconclusive, NIH3T3 tox inconclusive, NPR1 antag inactive, FLuc inh-1 25.1µM, FLuc SDR no ATP inactive, FLuc SDR ATP inactive and FLuc inh-2 inconclusive.
For COc1ccc(-c2cc(C(=O)Nc3ccc(Cl)cc3)c3cnn(C)c3n2)cc1 the results were HEK293 tox inactive and NIH3T3 tox inactive.
Cc1ccc(-c2cc(C(=O)NCC(F)F)nn3cnnc23)cc1 was read as GPT2 inhibitor inactive, HEK293 tox inactive and NIH3T3 tox inactive.
`O=C1CO[C@H]2CN(CCCc3ccccc3)C[C@H]2N1Cc1ccc(F)cc1` gave GPT2 inhibitor inactive, HEK293 tox inconclusive, NIH3T3 tox inconclusive, NPR1 antag inconclusive and FLuc inh-1 inactive.
`Cc1ccc(N2CCN(c3nc(C(=O)O)cs3)CC2)cc1` gave GPT2 inhibitor inactive, HEK293 tox inactive, NIH3T3 tox inactive, NPR1 antag inactive, FLuc inh-1 1.4µM, FLuc SDR no ATP inactive, FLuc SDR ATP inconclusive and FLuc inh-2 2µM.
`Cc1nc(C)c2c(n1)N(Cc1ccc(-c3ccccc3-c3nn[nH]n3)cc1)C(=O)CC2` gave GPT2 inhibitor inactive.
`O=C(C1CCOCC1)N1CCOC[C@H](Oc2ccc(C(F)(F)F)cc2)C1` gave GPT2 inhibitor inactive, HEK293 tox inconclusive, NIH3T3 tox inconclusive, NPR1 antag inactive and FLuc inh-1 inactive.
COc1ccc(-n2nc3ccc(NC(=O)c4c(OC)cccc4OC)cc3n2)cc1 was read as FLuc SDR no ATP inactive, FLuc SDR ATP inactive and FLuc inh-2 inactive.
COc1ccc(OCc2nc3c(n2Cc2ccccc2)C(=O)N(Cc2ccccc2F)CCN3)cc1OC was read as GPT2 inhibitor inactive, HEK293 tox inconclusive, NIH3T3 tox inconclusive, NPR1 antag inactive and FLuc inh-1 inactive.
For CC1CCc2nc3ncn(Cc4ccc(Cl)cc4)c(=O)c3cc2C1 (stereo unspecified) the results were FLuc SDR no ATP inactive, FLuc SDR ATP inactive and FLuc inh-2 inactive.
C[C@H](C(=O)NCCN1CCOCC1)C1CC[C@@]2(C)Cc3sc(-c4ccccc4)nc3[C@@H](C)[C@@H]2[C@H]1O (stereo partly specified) was read as GPT2 inhibitor inactive, HEK293 tox inconclusive, NIH3T3 tox inconclusive, NPR1 antag inconclusive, FLuc inh-1 11µM, FLuc SDR no ATP 2.2µM, FLuc SDR ATP inconclusive and FLuc inh-2 0.99µM.
CCC(=O)Nc1cc2nn(-c3ccc(C)cc3)nc2cc1C was read as FLuc SDR no ATP inconclusive, FLuc SDR ATP inconclusive and FLuc inh-2 0.394µM.
Screening COc1cccc(S(=O)(=O)N2CCOCCNC(=O)[C@@H]3CCC[C@@H]32)c1 returned GPT2 inhibitor inactive, HEK293 tox inactive, NIH3T3 tox inactive, NPR1 antag inactive and FLuc inh-1 inactive.
Cc1ccccc1CN1CC[C@H](c2nc3ccc(F)cc3[nH]2)C1 was read as GPT2 inhibitor inactive, HEK293 tox 35µM, NIH3T3 tox inconclusive, NPR1 antag inconclusive, FLuc inh-1 14µM, FLuc SDR no ATP inactive, FLuc SDR ATP inactive and FLuc inh-2 inconclusive.
`Cc1cnc(C(=O)NC2C[C@H]3CC[C@@H](C2)N3C(=O)c2ccc(OC(F)(F)F)cc2)cn1` (stereo partly specified) gave GPT2 inhibitor inconclusive, HEK293 tox inconclusive, NIH3T3 tox inactive, NPR1 antag inactive and FLuc inh-1 inactive.
For COc1ccc(-c2ncc3c(n2)OCCN(c2ccccc2)C3=O)cc1F the results were GPT2 inhibitor inactive, HEK293 tox inactive, NIH3T3 tox inconclusive, NPR1 antag 16µM, FLuc inh-1 0.71µM, FLuc SDR no ATP inconclusive, FLuc SDR ATP inconclusive and FLuc inh-2 3.2µM.
For COc1ccc(-c2noc([C@@H]3CCCN3C(=O)c3ccc(Cl)cc3OC)n2)cc1 the results were GPT2 inhibitor inactive, HEK293 tox inconclusive, NIH3T3 tox inconclusive, NPR1 antag inactive and FLuc inh-1 inactive.
CCc1cccc(NC(=O)Nc2cccc(-c3ccc(N4CCOCC4)nn3)c2)c1 was read as GPT2 inhibitor inactive, HEK293 tox 40µM, NIH3T3 tox inconclusive, NPR1 antag inconclusive, FLuc inh-1 2µM, FLuc SDR no ATP inconclusive, FLuc SDR ATP inactive and FLuc inh-2 6.2µM.
